# eIF4E-4G inh = eIF4E/eIF4G interaction inhibition in translation initiation. P63073+Q04637. hit rate 0.37% among 220,000. inhibition, % at 21.7 µM. TR-FRET eIF4E-eIF4GI(517-606) binding, 2 h;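 further: 0% = full FRET control wells and 100% = background wells lacking eIF4GI fragment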
# SUMO HTRF inh = SUMOylation inhibition. HTRF SUMOylation assay, SAE1/SAE2 + UBC9, in vitro. inhibition, % at 35 µM. hit rate 0.36% among 290,000. AID 2006; in the data active means inhibition above about 50%, passing the limit was not always enough
# 14-3-3 Bad inh = disrupts binding of bovine 14-3-3 zeta to phospho-Bad peptide. P63103. TR-FRET 14-3-3zeta/Dy647-pBad peptide displacement, 1 h. inhibition, % at 21.7 µM. hit rate 0.71% among 220,000. AID 781;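 active means inhibition above about 70%, limit read from the data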;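 further: 0% = full 14-3-3 plus peptide FRET controls and 100% = background without 14-3-3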
# NCF1 inh = inhibitors of human p47phox binding. P14598. p47phox/p22phox peptide binding, fluorescence polarization, 2 h. inhibition, % at 24.7 µM. hit rate 0.53% among 220,000. AID 1274;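 further: 0% = p47phox with labelled peptide and 100% = labelled peptide alone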
# * marks the source's active call; other numbers are inactive results; . = not tested or not shown; [ ] = remark or other dose. A selection: hits, their analogues and other compounds. The true share with any hit is near 1.3%.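 How the source made its calls, unless noted: active means inhibition above about 30% (limit read from the data); inactive means the rest.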
SMILES,eIF4E-4G inh,SUMO HTRF inh,14-3-3 Bad inh,NCF1 inh
Cc1ccccc1NC(=S)N(Cc1ccccc1)Cc1cccnc1,-1,-3,0,-3
Cc1cc(C)c(CN2CCC(n3nccc3NC(=O)CCOc3ccccc3)CC2)cc1C,.,7,.,.
COCCCn1c(C(=O)N2CC(C)OC(C)C2)cc2c(=O)n3ccccc3nc21 (configuration not stated),.,54*,.,.
O=C(CCCc1ccccc1)N1CCc2ccccc21,7,15,-9,-2
O=S(=O)(c1ccc2ccccc2c1)N1CCOCC1,.,8,.,.
CC(=O)Nc1nc(-c2ccc(Cl)cc2)nc(C)c1C(C)=O,24,18,86*,-11
Cc1nc(Nc2cccc(F)c2)c2oc3ccccc3c2n1,.,10,.,.
CC(C)(C)CN1CCN(Cc2c[nH]c3ccccc23)CC1CCO (configuration not stated),.,10,.,.
COC(=O)c1cc(C#N)c(N2CC(C)OC(C)C2)nc1C (configuration not stated),0,17,5,-13
CCCc1nc2ccccc2c(NC(=O)CN(CC)CC)c1CC,19,-5,80*,3
CCCC(=NC(C)CC)C1=C(O)CC(c2ccccc2)CC1=O (configuration not stated),.,10,.,.
CC(C)(C)c1cccc(Oc2nn[nH]n2)c1,6,-6,79*,1
CC1CCN(Cc2c(O)ccc3c2O/C(=C\c2ccco2)C3=O)CC1,7,43,4,-45
Cc1ccc2oc(=O)n(CC(=O)c3ccc(F)cc3)c2c1,8,5,1,-8
COc1ccc(N(CC(=O)NCc2ccco2)C(=O)CCC(=O)Nc2nccs2)cc1,.,3,.,.
O=C(CN1C(=O)/C(=C/c2ccco2)SC1=S)Nc1ccc(O)c(C(=O)O)c1,.,51*,.,.
O=C(N=Nc1c(O)[nH]c2ccc([N+](=O)[O-])cc12)c1cc(-c2ccccc2Cl)nc2ccccc12,34*,11,94*[fluorescence artefact?],29
Cc1[nH][nH]c(=O)c1C(c1ccc(-c2cccc(Cl)c2)o1)c1c(C)[nH][nH]c1=O,-1,88,-7,-25
Cc1nc2ccc(-c3nc4cc(N)ccc4o3)cc2[nH]1,-14,53*,-17,-26
O=C(C(c1ccccc1)c1ccccc1)N1CCN(Cc2ccccn2)CC1,-1,16,71*,-10
O=C(CN1CCN(C(c2ccccc2)c2ccccc2)CC1)N1CCOCC1,2,22,73*,-1
Cn1cccc1C(=O)c1cccc([N+](=O)[O-])c1,3,7,-11,-6
CCOC(=O)C1C(=O)CC(C)(O)C(C(=O)OCC)C1c1ccc([N+](=O)[O-])cc1 (configuration not stated),0,-4,5,-3
CS(=O)(=O)N1CCCC(C(=O)Nc2ccccc2Cl)C1 (configuration not stated),.,23,.,.
COc1ccccc1NC(=O)c1ccc(CN2CCOCC2)cc1,8,43,-8,66*
SMILES,eIF4E-4G inh,SUMO HTRF inh,14-3-3 Bad inh,NCF1 inh
O=C(Cn1c(O)c(/C=C2\C=Nc3ccc(Br)cc32)sc1=O)N1CCCC1,-1,2,5,39*
O=C(COc1cccc(Br)c1)NN=C1c2ccccc2-c2ccccc21,19,15,44,68*
CSc1nc(-c2ccco2)nn1S(=O)(=O)c1ccccc1,20,24,81*,-3
OC(COC(c1ccc(F)cc1)c1ccc(F)cc1)CN1CCCC1 (configuration not stated),.,25,.,.
Nc1c(C(=O)NCc2ccco2)sc2nc3c(cc12)C(=O)CCC3,32*[fluorescence artefact?],28,10,-17
CCN1CCN(CCCNC(=O)c2ccc(/C=C3/Sc4ccccc4N(Cc4ccccc4F)C3=O)cc2)CC1,19,1,81*,90*
C#CCOCCOCCOCCNc1nc(N2CCN(C(=O)[C@H](C)n3cc(CCCN=C(N)N)nn3)CC2)nc(N2CCN(C(=O)[C@H](CCCCN)n3cc(CCCC)nn3)CC2)n1,10,18,89*,14
Cc1ccc(Oc2nc3c(C)cccn3c(=O)c2/C=C(\C#N)C(N)=O)cc1,41*,23,-3,-9
CCCN(CCC)S(=O)(=O)c1cccc(C(=O)Nc2ccc3c(c2)OCO3)c1,0,-7,4,165*
COc1ccccc1N1CCN(C(=O)CNC(=O)c2ccc(Cl)cc2Cl)CC1,.,7,.,.
COc1ccc(/C=N/OCC(=O)N=Nc2c(O)[nH]c3ccc(Br)cc23)cc1,1,39,-10,6
c1ccc(-n2nnc3cnccc32)cc1,31*,12,-2,-10
O=c1c2ccccc2nc(/C=C/c2ccc([N+](=O)[O-])o2)n1CCCO,7,12,-5,35*
COc1cccc(-n2nc3c(=O)n(Cc4ccccc4Cl)nc(C)c3c2C)c1,9,-4,0,84*
Cc1ccc(S(=O)(=O)N2CCCC(C(=O)NNCC(=O)Nc3cc(F)ccc3F)C2)cc1 (configuration not stated),-9,-11,-14,2
C#CCOCCOCCOCCNc1nc(N2CCN(C(=O)C(Cc3cc4ccccc4[nH]3)n3cc(C(N)C(C)CC)nn3)CC2)nc(N2CCN(C(=O)C(Cc3cc4ccccc4[nH]3)n3cc(C(N)C(C)CC)nn3)CC2)n1 (configuration not stated),0,6,25,67*
Cc1ccc(NC(=O)CC2C(=O)NCCN2C(=S)Nc2ccccc2)c(C)c1 (configuration not stated),3,4,75*,-7
Cc1ccc(-c2[nH]c(-c3ccc(C(=O)O)cc3)nc2-c2ccccc2)cc1,4,58*,2,-28
CC(C)n1cc(CN2CCCC(CO)(Cc3cccc(Cl)c3)C2)cn1 (configuration not stated),0,11,1,-7
Cc1ccsc1C(=O)NCCC(c1ccccc1)c1ccccc1,0,-26,11,1
Cc1ccc(C(=O)N2c3ccccc3CC2C)o1 (configuration not stated),5,13,-3,41*
